Source: PubChem
Sampled rows, rich in hits. Any-hit rate of the full collection: about 0.54%.
BioA inh: M. tuberculosis BioA enzyme inhibitors, primary screen, biochemical, plate reader, single point, HTS. purified M. tuberculosis BioA enzyme. inhibition, % at 9.99 µM. 360,000 compounds, 0.096% hits; in the data active = inhibition above about 40%
TcdB GH inh: TcdB glycohydrolase inhibitors, primary screen, biochemical, single point, plate reader | TcdB glycohydrolase enzymatic assay | inhibition, % at 9.99 µM | 350,000 compounds, 0.24% hits | AID 652162, 2013; in the data active = inhibition above about 10%
FadD28 binding: inhibitors of FadD28 bisubstrate probe binding, primary screen, biochemical, fluorescence polarization, single point. inhibition, % at 12.5 µM. 360,000 compounds, 0.22% hits. AID 588549, 2011; in the data active = inhibition above about 8.5%, passing the limit was not always enough
Vc quorum ag-1: inducers of Vibrio cholerae quorum light production without autoinducers, primary screen, BH1578 luxS cqsA deficient, single point; V. cholerae BH1578 lux reporter, luminescence, 6 h; activation, % at 18.7 µM; AID 588436, 2011; 350,000 compounds, 0.16% hits; in the data active = activation mostly above about 9.7%, no sharp cut-off
Vc quorum ag-2: V. cholerae lux activation without autoinducers – BH1578 luxS cqsA deficient, cherry-pick, plate reader, dose response; shares compounds with Vc quorum ag-1; V. cholerae BH1578 lux reporter, luminescence, 6 h; activation, % at 50 µM; 620 tested, under 10 active; AID 602243, 2012; call rule not given here
Hits are given with their value; - = inactive; . = no result given; + = active, no number.

SMILES	BioA inh	TcdB GH inh	FadD28 binding	Vc quorum ag-1	Vc quorum ag-2
O=C(COC(=O)[C@H](Cc1c[nH]c2ccccc12)NC(=O)c1ccc(Cl)cc1)Nc1ccc2c(c1)OCO2	-	.	-	-	-
Cc1ccc(S(=O)(=O)N2CCN(C(=O)COC(=O)/C=C/c3ccc(F)cc3)CC2)c(C)c1	-	-	-	-	-
Cc1ccc(Cn2c(SCC(C)C)nc3c2c(=O)[nH]c(=O)n3C)cc1	-	.	-	25	-
Cc1ccc(C)n1-c1sc2c(c1C#N)CCC(C)C2 (configuration not stated)	-	.	-	-	-
C=C(C)COc1ccc(-c2ncncc2Oc2ccc(OC)cc2)c(O)c1	-	.	-	25	-
O=C(O)C[C@H]1CC[C@H]2[C@@H](COC[C@H](O)CN2S(=O)(=O)c2ccc(F)cc2)O1	-	-	.	.	.
CC(=O)c1cc2c(cc1NC(=O)Cc1c(C)noc1C)OCO2	-	-	-	22	-
COc1ccccc1-c1cnc2c(c1)C(=O)N([C@@H](C)CO)C[C@H](C)[C@H](CN(C)C(C)=O)O2	-	-	.	.	.
CO[C@H]1CN(C)C(=O)c2ccc(NC(C)=O)cc2OC[C@H](C)N(Cc2ccccc2F)C[C@H]1C	-	-	.	.	.
COc1ccc(C(=O)NCC2(c3ccc(OC)c(OC)c3)CCCC2)cc1OC	-	-	-	-	.
COc1ccc(C(=O)/C=C/c2ccc(O)cc2)cc1	-	-	-	-	.
CCC(Oc1ccccc1)C(=O)Nc1ccc(-c2nnc(-c3ccco3)o2)cc1 (configuration not stated)	-	.	-	16.7	-
COc1ccccc1NC(=O)Cc1csc(NC(=S)Nc2ccccc2)n1	-	.	-	-	-
CCn1nc(NC(=O)c2ccco2)c2cc3ccccc3nc21	-	.	-	40	-
O=C(Nc1nc(-c2ccccc2)cs1)c1ccccc1NS(=O)(=O)c1ccc(F)cc1	.	.	-	-	.
CCCN1C[C@H](C)[C@@H](OC)CN(C)C(=O)c2cc(NC(=O)c3cccc(F)c3)ccc2OC[C@@H]1C	-	-	.	.	.
CCC(CC)c1nnc(NC(=O)COc2ccc3c(C)cc(=O)oc3c2)s1	-	.	.	-	-
CC(C)CNC(=O)c1c2c(nc3ccccc13)-c1ccccc1CC2	-	.	-	17	-
COc1ccc(CCN(C)C(=O)c2cc(S(=O)(=O)N3CCCCC3)ccc2Cl)cc1OC	.	-	-	-	.
O=C(COC(=O)/C=C/c1ccc(OC(F)F)cc1)NC1CCCCCC1	-	-	-	9.5	-
CN1C(=O)c2cc(NC(=O)c3cccc(F)c3)ccc2OC[C@H]2O[C@@H](CC(=O)NC3CCC3)CC[C@H]21	-	.	.	.	.
CCOC(=O)C1CCN(C(=O)C2c3ccccc3C(=O)N(C)C2c2ccc(OC)cc2)CC1 (configuration not stated)	-	.	-	16.7	-
Cc1ccc(/C=C/C(=O)OCC(=O)NCCc2ccc(S(N)(=O)=O)cc2)o1	-	-	-	26	-
COC(=O)c1ccc(-c2nc3cc(Cl)c(N)cc3s2)cc1	-	.	-	25	-
O=C(NCC[C@@H]1CC[C@@H](NS(=O)(=O)Cc2ccccc2)[C@@H](CO)O1)C1CCC1	-	-	.	.	.
SMILES	BioA inh	TcdB GH inh	FadD28 binding	Vc quorum ag-1	Vc quorum ag-2
CO[C@H]1CN(C)C(=O)c2cc(NC(=O)C3CC3)ccc2OC[C@H](C)N(C(=O)c2ccncc2)C[C@@H]1C	-	-	.	.	.
CCC(O)(CCN1CCCCC1)c1ccccc1 (configuration not stated)	-	.	-	-	-
O=C(O)CN1C(=O)NC2(CCOc3ccccc32)C1=O (configuration not stated)	-	-	-	-	.
O=C(NCC1CC1)[C@@H]1[C@@H](CO)[C@@H]2Cn3c(ccc(-c4ccccc4)c3=O)[C@@H]2N1CC1CC1	-	-	.	.	.
COc1ccccc1NC(=O)CN1CCN(C(=O)C2CCCO2)CC1 (configuration not stated)	-	-	-	-	-
O=C(NCCC(=O)N1CCCCC1)c1ccc(Br)cc1	-	-	-	-	-
COc1ccc(C(=O)O)cc1S(=O)(=O)Nc1cccc(C(F)(F)F)c1	-	.	-	16.7	-
CCCNC(=O)COC(=O)/C=C/c1ccco1	.	-	-	+	-
CO[C@H]1CN(C)C(=O)c2ccc(NC(=O)C3CC3)cc2OC[C@H](C)N(CCC(F)(F)F)C[C@@H]1C	.	-	.	.	.
CCCN1[C@@H]2c3ccc(-c4ccccc4F)c(=O)n3C[C@@H]2[C@@H](CO)[C@@H]1C(=O)NC1CCC1	-	-	.	.	.
COc1ccc(CCN(C)C(=O)c2cc(S(=O)(=O)N3CCCCCC3)ccc2OC)cc1OC	-	-	-	-	-
C[C@@H]1CCCCO[C@@H](CN(C)C(=O)Nc2ccc3c(c2)OCO3)[C@H](C)CN([C@@H](C)CO)C(=O)c2cc(NC(=O)Cc3ccccc3)ccc2O1	-	.	.	.	.
CCOC(=O)CSc1nc(C)cc(C)c1C#N	-	.	-	17	-
CN(Cc1cn[nH]c1-c1cc2ccccc2o1)CC1CCOCC1	.	-	-	25	-
Cc1cccc(OC(C)C(=O)NC2CCS(=O)(=O)C2)c1C (configuration not stated)	-	.	-	-	-
O=[N+]([O-])c1ccc(NN=Cc2ccc(O)cc2O)nc1	-	-	.	-	.
CCN1[C@@H]2c3ccc(-c4cccc(OC)c4)c(=O)n3C[C@@H]2[C@@H](CO)[C@@H]1C(=O)N(C)C	-	-	.	.	.
COc1c(C)cccc1C(=O)Nc1ccc(OCC(=O)N2CCOCC2)cc1C	-	-	-	-	-
c1ccc(-c2ccc(CN3Cc4ccccc4-n4nncc4C3)cc2)cc1	-	-	-	249	-
Cc1ccccc1-c1ccc2c(c1)O[C@@H](CN(C)CC1CC1)[C@@H](C)CN([C@@H](C)CO)S2(=O)=O	-	-	.	.	.
CC1CCc2nn(CC(=O)NC3CCCC3)cc2C1 (configuration not stated)	-	-	-	+	-
O=S(=O)(Nc1ccc(-c2csc(-c3ccccc3)n2)cc1)c1ccc(F)cc1	-	.	-	25.0	-
Cc1cc2oc(=O)cc(-c3ccccc3)c2c(C)c1-c1ccc(C#N)cc1	-	-	-	-	-
C[C@@H]1CN([C@@H](C)CO)C(=O)c2cccc(NS(=O)(=O)c3ccccc3)c2O[C@@H]1CN(C)S(=O)(=O)c1cn(C)cn1	.	-	.	.	.
CCCCn1c(=O)[nH]c(=O)c2c1nc(COc1ccc(C#N)cc1)n2CCC	.	.	-	-	-
SMILES	BioA inh	TcdB GH inh	FadD28 binding	Vc quorum ag-1	Vc quorum ag-2
CCCCNC(=O)c1ccc(C#CC(C)(C)C)c(OC(C)=O)c1	-	-	.	.	.
CCCN(C(=O)CN1C(=O)NC2(CCCCCC2)C1=O)C1CCS(=O)(=O)C1 (configuration not stated)	-	.	-	-	.
O=C([C@@H]1N[C@@H]2c3ccc(C4=CCCC4)c(=O)n3C[C@@H]2[C@H]1CO)N1CCc2ccccc2C1	-	-	.	.	.
COC(=O)c1sc2ncccc2c1OCc1c(Cl)cccc1Cl	-	.	-	-	-
COc1ccccc1CNC(=O)COC(=O)c1n[nH]c2ccccc12	.	.	-	-	-
O=C(Nc1ccc(-c2cn3ccsc3n2)cc1)c1ccc(F)c(S(=O)(=O)N2CCOCC2)c1	-	.	-	-	-
Cc1ccc(-c2ccc([C@H]3[C@H](CO)N4C(=O)CN(C(=O)c5ccncc5)C[C@@H]34)cc2)cc1	.	-	.	.	.
CCOC(=O)C1=C(C)NC(SC)=NC1c1ccc(OC)cc1 (configuration not stated)	-	.	-	-	-
CCOC(=O)Nc1ccc(S(=O)(=O)Nc2cc(C)nc(C)n2)cc1	-	.	-	-	-
